The target of the assay is RUNX1 (UniProt Q01196). Briefly: RUNX1 binding intensity (PBM fluorescence), RUNX1 alone (arbitrary fluorescence units); higher = stronger binding. As to conditions: RUNX1 concentration 2 nM; ETS1 concentration 0 nM. The procedure:
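Cooperative gcPBM on 36-bp genomic probes with neighbouring ETS1 and RUNX1 sites. Recombinant human RUNX1 (2 nM) was incubated alone or with ETS1 (25 nM) and detected with anti-RUNX1 antibody plus Alexa488 secondary. Values are medians over 4 replicate spots; the RUNX1+ETS1 data were normalised to the RUNX1-only data. The probes sit in constant array flanks that are not printed.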
Chain of RUNX1 (Q01196 whole entry): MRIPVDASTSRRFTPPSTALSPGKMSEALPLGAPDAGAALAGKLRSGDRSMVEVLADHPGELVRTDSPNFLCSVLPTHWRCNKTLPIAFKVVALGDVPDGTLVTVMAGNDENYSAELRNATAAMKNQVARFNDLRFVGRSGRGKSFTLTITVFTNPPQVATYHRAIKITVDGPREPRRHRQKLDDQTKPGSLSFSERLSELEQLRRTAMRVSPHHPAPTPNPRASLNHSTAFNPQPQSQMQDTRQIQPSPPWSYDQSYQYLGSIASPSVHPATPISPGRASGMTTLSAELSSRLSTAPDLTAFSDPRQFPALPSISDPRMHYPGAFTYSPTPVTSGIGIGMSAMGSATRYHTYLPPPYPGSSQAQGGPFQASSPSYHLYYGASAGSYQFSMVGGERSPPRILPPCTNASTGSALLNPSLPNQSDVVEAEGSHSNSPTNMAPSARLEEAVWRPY
ACTGCTTGATTTTCAGGAAGTGGTAAAGTGGCAGGT came in with an RUNX1 binding intensity of 782.
TCCTATATACTTCCGTTTGCCTCGCGGTTTCTTTCT returned an RUNX1 binding intensity of 2730.
As for AAGACAACATCCTGCCGGCACAGCCTGCGGGTTACT, the RUNX1 binding intensity came out at 720.
To CTCACAACTCGCGTCCGGCGGAGACCACAATTCCCG belongs 863; to AATATCCTGTATGTCATGCTTAAAAAGCCACAAAAC, 875; to GCACCCGGCACTACTTCCCGACCCGCATCCCCCGCC, 1260.
The sequence CCGCCCCCGGACGGTCACAGCACCCAAACCGCAGGC had an RUNX1 binding intensity of 2740.
Consider AGCCTGGCCTCGGCAGGATGTGGGTGTAGGTCATGC, for which the RUNX1 binding intensity was found to be 732.
The sequence CCCTGACTTTTACGGAAATAGCGGTCCAAAAGCGCC came in with an RUNX1 binding intensity of 880.
In turn, CTTCATCAACCCATCCTGTCTTGTGGTTAAGTCAAG returned an RUNX1 binding intensity of 4120.
To CGAGCTCGGTGTTCCGCTTTTTGTGGGCCGGGTGGG belongs 1080; to TCCCCCACTTCCTGGCAGCAGCAGTGTGGTGAGGAG, 879.
As for TGCACCCGCCACTTCCGCATCGAACCGCCGCTTCAA, the RUNX1 binding intensity stood at 1030.
On to TATGGGGCCGGAAGCCATTCACCACAAACACTGTGT, for which the RUNX1 binding intensity came out at 953.
GCAACTGAACAGGAAACTAAAAAACCACAACACTTA yielded an RUNX1 binding intensity of 1900.
As for CGTTTCCTGTCTGGGACTGCGCCCACGCGGTCACGT, the RUNX1 binding intensity is 966.
ACTTACTTCCCGACGTCACAGCCACCGAAACCACAG registered an RUNX1 binding intensity of 1410.
To GTGCTAGGACACAGGAAGCGATACCACAAAGAACAT belongs 818.
Consider GCCGCTGGGTAGGCGGAAGTAGCCGCAGGCATGGCA, for which the RUNX1 binding intensity turned out to be 760.
To ACTGCACGGCTGGGAGGATGTGGTCACACACGCCAC belongs 869; to TGCCGGGCCCCGGATGTCACCGCAGCCGCCATCTTA, 968; to GCGAGACGCGGAAGAGGCTTGCGGTTGACCAAAGAA, 1830.
TCCTCCGTTTCCGTAGTTCCGAGTTGCGGTTTCTCC showed an RUNX1 binding intensity of 12000.
Sequence TGCTGCAGCGGCGCTTCCTGGTGGTCAGGGCGCCAT gave an RUNX1 binding intensity of 707.
To TGCAGTCGTGAAAAAGGAAGTGGTTAAAGTGGATAC belongs 836; to GTGTGGAAGGAGGAAGCGAGAATGTGGTTACTTAGG, 868; to AGACGGGACCGGAAGCCGGGCCGCAGGCGGCCGGGC, 811.
TTAAGGAGCTTCCGGGGCCGCGGGTAGAGGCGGGTG returned an RUNX1 binding intensity of 676.
To GAGTGACTGCTAACGGATGTGTGGTTTCTTTAGTTT belongs 926; to CTCTTCCGCTCAGTCATCCTCAGAGGTGGTAAGACT, 1080.
To TCCCTAAGTCACATCCTGTGGGCAAAGGCCCTAGCA belongs 769; to ATGGAAAGGAAGTCGGTGGGAAACCGCCTCAGCGGT, 740.
Take CCAAGTGTAAAACGGAAGCTCAACCACGAATCTTAC: the RUNX1 binding intensity amounted to 800.
In turn, CTCCACCGGATGCAGCAATGAAGGCCGCAGGAATGG registered an RUNX1 binding intensity of 712.
Take CCAAAATTGCCACGGAAACCACATCTTTCAGGCGAG: the RUNX1 binding intensity was 1520.
As to GCAGCTCTGGCAGGATGCGGTTAAATATGTATCCAC, the RUNX1 binding intensity came out at 1920.
To CTTCTGGCGGAAGCGGCACAAGCCGCAGTACAGCGC belongs 738; to CAGAGAGCGGACTTCCGCGACGCGGGTAAGCCGGGC, 670.
To AACAGACAGGATGTGGCCTCTGCCAAAACCACCATC belongs 869.
To GTCTTCCTTCCTGAGAATCTTAACCACCAGCTTGCC belongs 1350.

The values are drawn from the supplement of paper PMC10681739.
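Also: Full-length recombinant human RUNX1 bound to double-stranded 36-bp genomic probes on a high-density microarray, scored as Alexa488 fluorescence per spot via anti-RUNX1 antibody, median of four replicate spots.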
